OvCa metastasis: ovarian cancer metastasis inhibition, 3D TME model; SKOV3ip1-GFP adhesion/invasion on 3D omental model, fluorescence; Potency, µM (series often up to 45.8 µM), for inactives: at the highest dose activity change, negative = inhibition, actives largely listed as inhibitors; actives 0.1% (n = 46,000);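 note: potency is the fitted concentration of half-maximal effect; plate controls were DMSO wells for no effect and tomatine positive control wells for full effect; nearly all actives have a fitted effect of over 65% in size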
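qHTS, 4-pt dose (0.36-46 umol/L); SKOV3ip1-GFP, 1,200 cells/well, no FBS; primary omental fibroblast/mesothelial co-culture 48 h pre-grown; 2 h RT + 16 h 37 C; PBS wash, 4% PFA; GFP count 488/509 nm.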
FH mod: Identification of activators of human fumarate hydratase by quantitative high-throughput screening. Fumarate hydratase, mitochondrial (Homo sapiens), P07954. FH coupled MDH/diaphorase resazurin fluorescence, 15 min. Potency, µM (doses to about 79.9 µM), without a hit: top-dose activity change, negative = inhibition, most hits filed as inhibitors. actives 0.22% (n = 54,000). AID 1347055, 2019; note: potency is the fitted concentration of half-maximal effect; % is set by controls: 0 for no effect and ±100 for the full control effect; the screen sought activators but most active calls are inhibition curves; nearly all actives have a fitted effect of over 45% in size
Target sequence (P07954 whole entry, looked up): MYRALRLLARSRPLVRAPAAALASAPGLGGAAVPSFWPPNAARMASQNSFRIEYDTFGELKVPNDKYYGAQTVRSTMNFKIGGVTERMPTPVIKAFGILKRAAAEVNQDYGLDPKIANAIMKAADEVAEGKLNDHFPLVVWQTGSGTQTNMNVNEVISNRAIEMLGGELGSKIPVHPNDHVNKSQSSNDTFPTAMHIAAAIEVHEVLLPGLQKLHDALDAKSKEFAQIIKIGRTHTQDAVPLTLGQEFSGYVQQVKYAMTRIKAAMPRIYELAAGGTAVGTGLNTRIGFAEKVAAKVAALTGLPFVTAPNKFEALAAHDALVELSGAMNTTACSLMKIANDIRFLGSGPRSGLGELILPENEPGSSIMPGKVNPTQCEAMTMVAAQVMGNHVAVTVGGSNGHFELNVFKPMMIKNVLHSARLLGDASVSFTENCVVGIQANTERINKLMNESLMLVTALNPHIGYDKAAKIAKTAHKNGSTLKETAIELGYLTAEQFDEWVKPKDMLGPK
NTMT1 inhibitor: NTMT1 methyltransferase inhibition. actives 2.5% (n = 59,000). Q9BV86. NTMT1 MTase-Glo SAH luminescence, purified enzyme. Potency, µM (top dose mostly 114 µM), without a hit: top-dose activity change, negative = inhibition, actives largely listed as inhibitors;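 note: potency is the fitted concentration of half-maximal effect; plate controls were DMSO vehicle for no effect and no enzyme for full effect; nearly all actives have a fitted effect of over 65% in size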
GPR32 ag: activates human resolvin D1 receptor GPR32; O75388; CHO-K1 GPR32 beta-arrestin PathHunter luminescence, 90 min; zero percent set by DMSO-only wells; activation, % at 76.9 µM; actives 2.5% (n = 48,000); AID 1346428;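 active = activation of at least 60% and not above a set upper limit, about 1 call in 100 departs from these limits; inconclusive = activation of 40% to 60%, or above that upper limit; inactive = activation under 40%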; note: 0% is about no effect
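GPR32 activation in stably transfected CHO-K1 cells, detected as beta-arrestin recruitment by enzyme-fragment complementation. Compound exposure: 90 min, 37 °C.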
Numbers without * were called inactive; i = inactive; ? = inconclusive; nt = no result given; ! = repeats disagree; [ ] = remark or other dose. This is a sample that favours compounds with a hit; in the whole collection about 3.9% have one here. Unless noted, calls come from the whole dose curve; as a rule, active = well fitted curve in the direction sought with a large enough effect; inconclusive = small, poorly fitted or top-dose-only effect, or another doubt; inactive = no such curve, though single readings can be large; an effect the other way counts as inactive or inconclusive.

SMILES	OvCa metastasis	FH mod	NTMT1 inhibitor	GPR32 ag
COc1ccc(C2CC(=O)N3CN(C4CCCCC4)CSC3=C2C#N)cc1 (configuration not stated)	-5.1%	-34.3%	12.6µM*	48.0
C=Cc1ccc(Cn2c(C(=O)O)c(CNCc3ccc(F)cc3)c3ccc(C)cc32)cc1	?	-27.8%	1.4%	90.9*
COc1ccc2c(CNCc3cccs3)c(C(=O)O)n(Cc3ccc(F)cc3)c2c1	i	-23.3%	-25.4%	?
CC(=O)c1cccc(Nc2nc(-c3ccccc3Cl)nc3ccccc23)c1	i	-3.1%	11.0%	14.9
O=C(Nc1cccnc1)C1CCCCC1	nt	nt	12.6%	nt
O=C1OC2(c3ccccc31)c1cc(Br)c(O)c(Br)c1Oc1c2cc(Br)c(O)c1Br	nt	?	50.1µM*	68.3*
c1ccc(-c2nn3c(c2-c2ccnc4cc(OCCN5CCOCC5)ccc24)CCC3)nc1	23.4%	25.3%	1.8%	nt
COc1ccc(-c2cc(C(C)=O)c(C)n2CCC(=O)Nc2ccc(C)cc2Cl)cc1	-11.5%	2.4%	89.1µM*	-14.0
COc1cc2c(cc1O)C(c1ccc(O)cc1)C(C)C(C)C2 (configuration not stated)	nt	-16.8%	?	nt
COc1ccc2c(C)cc(SCC(=O)Nc3nsc(-c4ccccc4C)n3)nc2c1	-9.5%	-0.7%	4.9%	-6.2
Cc1ccc(CN2CCNCC2)cc1NC(=O)CNc1ccc(F)c(F)c1	5.0%	-3.2%	?	nt
Cc1c(Cc2ccc3ccccc3n2)c2cc(F)ccc2n1CC(=O)O	nt	-4.2%	-3.0%[57.5 µM]	nt
Clc1cccc(CSc2nc3ncc(Br)cc3[nH]2)c1	nt	nt	-0.2%[57.5 µM]	nt
Cc1cccc(Cn2ncc3c4sc(C)cc4n(C)c3c2=O)c1	nt	nt	-25.7%	nt
C=Cc1ccc(Cn2c(C(=O)O)c(CNCc3cccs3)c3ccc(C)cc32)cc1	4.5%	?	6.0%	96.3*
Cc1ccc(-c2csc(=Nc3ccccc3)n2CCCO)cc1	4.4%	-20.2%	-4.6%	86.0*
OCCN1CCN(CCCN2c3ccccc3Sc3ccc(C(F)(F)F)cc32)CC1	-38.0%	-4.8%[53.3 µM]	31.6µM*!	-14.4
COc1cc(C(=O)NC2CCN(C)CC2)c(F)cc1Nc1ncc2c(n1)N(C1CCCC1)CC(F)(F)C(=O)N2C	nt	-6.5%	28.2µM*	nt
Cc1ccc(-c2cc(C(=O)NCc3ccc(S(C)(=O)=O)cc3)c3ccccc3n2)cc1C	nt	nt	50.1µM*	nt
Cc1cccc(NC(=O)C2(C)Cc3ccccc3C(=O)O2)c1 (configuration not stated)	-5.4%	3.4%	18.7%	-5.1
O=C(CSc1cn(CCNC(=O)c2c(F)cccc2F)c2ccccc12)Nc1ccc2c(c1)OCCO2	i	1.0%	0.4%	68.5*
COc1ccc(-c2cc3nccn3c(Nc3ncccc3C(N)=O)n2)cc1OC	41.9%	-0.4%	11.7%[57.5 µM]	nt
Cc1ccc(-n2ncc3c(N4CCN(CCO)CC4)ncnc32)cc1Cl	1.7%	-12.2%	?	65.1*
Cc1ccc(NC(=O)N2CCC(n3c(C)nc4cccnc43)CC2)c(Cl)c1	-5.8%	-3.1%	5.0%	1.4
O=C1Nc2ccccc2/C1=C/c1ccc[nH]1	nt	nt	-13.3%	nt
CCOC(=O)c1noc2ncn(CC(=O)Nc3ccc(C)c(F)c3)c(=O)c12	28.7%	-9.0%	5.2%	76.0*
O=C(O)Cc1cn([C@@H]2O[C@H](CO)[C@@H](O)[C@H](O)[C@H]2O[C@@H]2O[C@H](CO)[C@@H](O)[C@H](O)[C@H]2O)c2ccccc12	nt	4.2%[53.3 µM]	-0.9%[29.8 µM]	nt
Cc1cccc(OCC(=O)Nc2ccc3nc(Nc4cccc(C(F)(F)F)c4)cc(C)c3c2)c1	-3.9%	-1.8%	10.3%	75.7*
OCCN1CCN(CC/C=C2/c3ccccc3Sc3ccc(C(F)(F)F)cc32)CC1	nt	?	?	61.7*!

Compound activity: PubChem BioAssay, National Center for Advancing Translational Sciences (NCATS)
